This is an account of results in PubChem BioAssay (NCATS).

SMILES strings stand for the structures. Several values for one entry are separate records, joined by “and”; a condition that tells them apart may be missing. Identical values can stand only once. Inconclusive results are not listed. Some compounds were tested as several samples or in several runs, with calls that do not always agree. Activity calls are given as the source filed them. Unless noted, calls come from the whole dose curve; as a rule, active = well fitted curve in the direction sought with a large enough effect; inconclusive = small, poorly fitted or top-dose-only effect, or another doubt; inactive = no such curve, though single readings can be large; an effect the other way counts as inactive or inconclusive.

Experiment [1] concerns the target Hexokinase-4 (Homo sapiens) + Glucokinase regulatory protein (Homo sapiens) (UniProt P35557+Q14397). The experiment is described as follows: qHTS assay for inhibitors of recombinant human GCK-GKRP interaction: HTRF assay (AID 743207).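 Note: 0% = DMSO with GCK present and -100% = DMSO wells lacking GCK.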 A digest of the protocol:
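Steps: dispense GCK–GKRP complex (5 nM each, GST- and FLAG-tagged) with 2 uM S6P; pin in compounds; add XL665/Eu-cryptate-labelled antibodies; incubate 60 min at room temperature; read time-resolved FRET at 665 and 615 nm.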
Background: In qHTS, concentration-response curves come from the screen itself.

Experiment [2] is described as follows: qHTS Assay for Identifying Gametocytocidal Compounds (AID 743244).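 For max response: % is set by controls: 0 for no effect and ±100 for the full control effect; actives lower the fluorescent signal which means gametocytes are killed.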 Note: potency is the fitted concentration of half-maximal effect. The conditions noted are these: P. falciparum 3D7 stage III-V gametocytes, alamarBlue, 72 h; max response: stronger effect = lower value. The method in brief: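 In this qHTS viability screen, late-stage 3D7 gametocytes are incubated with compound for 72 h, then with alamarBlue for 24 h; reduced resorufin fluorescence marks killing.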

Experiment [3] can be described thus: qHTS profiling of the MIPE4 collection as inhibitors of Plasmodium falciparum (3D7) proliferation (AID 743344; call rule not given here). The conditions noted are these: P. falciparum 3D7 in erythrocytes, SYBR Green DNA fluorescence, 72 h; at 28.5 µM (top of the series) unless noted. The method in brief: (§1)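 Erythrocytes infected with P. falciparum (0.3% parasitemia, 2.5% hematocrit) incubated with compounds 72 h at 37 C, 5% CO2. Lysis with saponin/Triton buffer containing SYBR Green I, overnight at room temperature in the dark; DNA fluorescence (485/535 nm) normalised to 0.29 uM artemisinin and DMSO.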

Experiment [4] can be described thus: qHTS profiling of the MIPE4 collection as inhibitors of Plasmodium falciparum (DD2) proliferation (Rep 2) (AID 743346; call rule not given here). As to conditions: P. falciparum Dd2 in erythrocytes, SYBR Green DNA, 72 h; at 28.5 µM (top of the series) unless noted. A digest of the protocol:
as §1

Experiment [5] can be described thus: qHTS profiling of the MIPE4 collection as inhibitors of Plasmodium falciparum (HB3) proliferation (AID 743347; call rule not given here;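 note: plate controls were DMSO vehicle wells for no effect and artemisinin wells for full effect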). As to conditions: P. falciparum HB3 in erythrocytes, SYBR Green DNA, 72 h; at 28.5 µM (top of the series) unless noted. A digest of the protocol: as §1
Experiment [6] is described as follows: High-throughput drug toxicity screening in the BPDCN cell line Gen2.2 (AID 1224824; call rule not given here;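 note: cells exposed to compounds for 48 h before reading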). The conditions noted are these: Gen2.2 BPDCN cells; at 45.8 µM (top of the series) unless noted. The method in brief:
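Gen2.2, 500 cells/well, phenol red-free RPMI/10% FBS/Pen-Strep; 48 h cpd, 37 °C/5% CO2; CTG lum, 15 min RT. Norm: DMSO = 100%, bortezomib 9.2 uM final = 0%.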

Experiment [7] is described as follows: High-throughput drug toxicity screening in the BPDCN cell line Cal-1 (AID 1224825; call rule not given here). As to conditions: Cal-1 BPDCN cell viability, qHTS; at 45.8 µM (top of the series) unless noted. The method in brief:
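500 Cal-1 cells/well, RPMI + glutamine + 10% FBS (phenol red-free); cpd added by pin tool; 48 h, 37C, 5% CO2; CTG 15 min RT, lumi read. Normalised: DMSO 100%, bortezomib 9.2 uM 0%.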

The nature of experiment [8]: qHTS assay for measurement of the activity of small molecule inhibitors on Zika virus induced Caspase-3 activity in human iPSC derived neural progenitor cells (hNPCs) (AID 1224857). Note: nearly all actives have a fitted effect of over 65% in size. Note: potency is the fitted concentration of half-maximal effect. A digest of the protocol: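 In medium with heparin 2 ug/ml and cyclopamine 2 uM, hNPCs (350 cells/well) received compound for one hour and then Zika virus at 2 FFU/cell; caspase activity was measured by Caspase-Glo 3/7 luminescence 6 h post-infection.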

Experiment [9] can be described thus: qHTS assay for measurement of the activity of small molecule inhibitors on Zika virus induced Caspase-3 activity in human astrocytoma cells (AID 1224859). Note: potency is the fitted concentration of half-maximal effect. The method in brief: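 A cell-based luminescent caspase-3/7 assay used SNB-19 cells infected with ZIKV (2 FFU/cell) for 6 h following 1 h compound pretreatment.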
Experiment [10] can be described thus: qHTS Screen of the MIPE 4.0 Collection Against Ewings Sarcoma (RDES) (AID 1259252). Note: nearly all actives have a fitted effect of over 35% in size. Note: potency is the fitted concentration of half-maximal effect. The method in brief:
(§2)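 CellTiter-Glo luminescence after 48 h compound exposure (titration) gave viability; percent activity used DMSO-treated cells as no inhibition and medium-only wells as full inhibition. Cells grown in RPMI/5% FBS, dosed 4 h post-seeding.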

Experiment [11] is described as follows: qHTS Screen of the MIPE 4.0 Collection Against Ewings Sarcoma (TC71) (AID 1259253). Note: nearly all actives have a fitted effect of over 40% in size. Note: potency is the fitted concentration of half-maximal effect. The method in brief:
as §2

Experiment [12] in a line: qHTS Screen of the MIPE 4.0 Collection Against Ewings Sarcoma (EW8) (AID 1259255).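 For viability: 100% = DMSO-treated cells and 0% = medium-only wells without cells.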 Note: nearly all actives have a fitted effect of over 35% in size. Note: potency is the fitted concentration of half-maximal effect. A digest of the protocol:
as §2

The nature of experiment [13]: qHTS profiling of the MIPE4 collection as inhibitors of Plasmodium falciparum (DD2) proliferation (AID 743345; call rule not given here). As to conditions: P. falciparum Dd2 in erythrocytes, SYBR Green DNA, 72 h; at 28.5 µM (top of the series) unless noted. A digest of the protocol: as §1
Experiment [14] in a line: qHTS assay for cell viability of HEK293 cells (AID 743288). Note: % is set by controls: 0 for no effect and ±100 for the full control effect; nearly all actives have a fitted effect of over 50% in size. The conditions noted are these: ATP luminescence (CellTiter-Glo), 18 h; max response: stronger effect = lower value. The method in brief:
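The Tox21 protocol used parental HEK293 cells treated for 18 h at 37 C with compounds delivered by pintool; ATP-coupled luminescence after 30 min at room temperature gave viability.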

The nature of experiment [15]: qHTS profiling for inhibitors of Plasmodium falciparum (3D7) proliferation (AID 743322; call rule not given here;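 note: infected erythrocytes exposed to compound for 72 h before lysis; 100% = DMSO vehicle wells and 0% = 0.29 µM artemisinin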). The conditions noted are these: P. falciparum 3D7 proliferation; at 28.7 µM (top of the series) unless noted. A digest of the protocol: as §1
The nature of experiment [16]: qHTS profiling for inhibitors of Plasmodium falciparum (DD2) proliferation (AID 743323; call rule not given here). As to conditions: lower = more inhibition; at 28.7 µM (top of the series) unless noted. The method in brief: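 Parasite proliferation measured via DNA-dye fluorescence, as uninfected erythrocytes lack DNA. Cultures at 0.3% parasitemia and 2.5% hematocrit incubated 72 h with compound; signal scaled between vehicle and 0.29 uM artemisinin wells.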

Chain of Hexokinase-4 (Homo sapiens) + Glucokinase regulatory protein (Homo sapiens) (P35557 whole entry, looked up): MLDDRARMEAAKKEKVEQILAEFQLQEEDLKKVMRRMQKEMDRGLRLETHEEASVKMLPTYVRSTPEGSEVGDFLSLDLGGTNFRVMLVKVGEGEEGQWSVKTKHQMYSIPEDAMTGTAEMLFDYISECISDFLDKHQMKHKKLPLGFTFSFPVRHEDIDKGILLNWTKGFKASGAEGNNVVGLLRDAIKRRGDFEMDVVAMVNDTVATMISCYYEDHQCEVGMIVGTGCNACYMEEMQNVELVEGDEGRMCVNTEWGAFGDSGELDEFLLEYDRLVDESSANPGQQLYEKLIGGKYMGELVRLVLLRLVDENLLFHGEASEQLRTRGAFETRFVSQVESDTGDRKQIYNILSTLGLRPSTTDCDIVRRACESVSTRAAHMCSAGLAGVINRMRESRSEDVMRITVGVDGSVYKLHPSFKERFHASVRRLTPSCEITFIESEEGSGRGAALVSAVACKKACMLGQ
Chain of Hexokinase-4 (Homo sapiens) + Glucokinase regulatory protein (Homo sapiens) (Q14397 whole entry, looked up): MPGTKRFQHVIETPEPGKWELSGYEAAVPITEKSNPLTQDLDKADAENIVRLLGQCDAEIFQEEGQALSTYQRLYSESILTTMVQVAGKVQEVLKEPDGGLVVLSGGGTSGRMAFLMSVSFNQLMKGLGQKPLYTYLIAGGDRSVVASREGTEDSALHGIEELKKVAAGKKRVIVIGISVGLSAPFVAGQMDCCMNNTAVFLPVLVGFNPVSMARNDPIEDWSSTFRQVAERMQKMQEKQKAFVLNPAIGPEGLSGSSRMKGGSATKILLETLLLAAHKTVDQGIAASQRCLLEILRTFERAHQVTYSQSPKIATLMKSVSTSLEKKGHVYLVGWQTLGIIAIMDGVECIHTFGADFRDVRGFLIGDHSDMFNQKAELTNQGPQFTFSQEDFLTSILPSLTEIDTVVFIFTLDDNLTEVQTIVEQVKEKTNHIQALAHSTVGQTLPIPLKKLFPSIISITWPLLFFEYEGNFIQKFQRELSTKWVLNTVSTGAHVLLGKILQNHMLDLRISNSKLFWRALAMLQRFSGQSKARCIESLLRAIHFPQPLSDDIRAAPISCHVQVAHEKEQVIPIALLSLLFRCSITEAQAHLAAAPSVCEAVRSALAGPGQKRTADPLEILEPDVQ

Turning to `Nc1nc2c(ncn2COCCO)c(=O)[nH]1`, in experiment [1], the result was inactive. Further, the max response in experiment [2] was 17.4% (inactive) and 18.4% (inactive). The compound further registered a parasite growth, % of DMSO control in [3] of 96.7%. In addition, in experiment [4], the parasite growth, % of control (lower = inhibition) is 124%. Also, the growth, % of control in experiment [5] was determined as 99.6%. The cell viability, % of control (lower = more cytotoxic) in [6] was 126%. In experiment [7], the viability (% of control) is 34.4%. Moreover, the Potency result in [8], in [9], in [10], in [11] and in [12] was “inactive” in each case.

For `C1COC(NC(C2CC2)C2CC2)=N1`, the outcome in experiment [1] was inactive. In experiment [2], the max response was 8.63% (inactive) and 12.8% (inactive). Also, in experiment [3], the parasite growth, % of DMSO control worked out at 72.7%. Also, in experiment [13], the parasite growth remaining, % of DMSO control (lower = more inhibition) was 88.7%. The parasite growth, % of control (lower = inhibition) in [4] was found to be 67.2%. For the same compound, the cell viability, % of control (lower = more cytotoxic) in experiment [6] was 33.1%. Besides, in experiment [7], the viability (% of control) was determined as 53.6%. For the same compound, the Potency result in experiment [8], in experiment [9], in experiment [10], in experiment [11] and in experiment [12] was “inactive” throughout.

Take `OC(CCN1CCCCC1)(c1ccccc1)C1CC2C=CC1C2` (configuration not stated): the outcome in experiment [1] was inactive. The max response in [2] is -9.9% (inactive). For the same compound, in [3], the parasite growth, % of DMSO control amounted to 38.1%. For the same compound, the parasite growth remaining, % of DMSO control (lower = more inhibition) in experiment [13] came out at 75.2%. For the same compound, the parasite growth, % of control (lower = inhibition) in experiment [4] was found to be 44.2%. Further, the cell viability, % of control (lower = more cytotoxic) in experiment [6] was found to be 127%. Further, the viability (% of control) in [7] came to 107%. Besides, the Potency result in [8], in experiment [9], in experiment [10], in experiment [11] and in experiment [12] was “inactive” throughout.

Consider `Nc1ccc(S(=O)(=O)Nc2ccnn2-c2ccccc2)cc1`, for which the result in [1] was inactive. For the same compound, the max response in experiment [2] is 9.56% (inactive) and 18.4% (inactive). The same compound registered a parasite growth, % of DMSO control in [3] of 93.3%. In [13], the parasite growth remaining, % of DMSO control (lower = more inhibition) is 103%. For the same compound, in experiment [4], the parasite growth, % of control (lower = inhibition) worked out at 86.8%. Moreover, in experiment [6], the cell viability, % of control (lower = more cytotoxic) came out at 153%. For the same compound, the viability (% of control) in experiment [7] was found to be 115%. In addition, the Potency result in [8], in [9], in experiment [10], in experiment [11] and in experiment [12] was “inactive” in each case.

For the compound `Cc1ccccc1C(OCCN(C)C)c1ccccc1` (configuration not stated), the result in [1] was inactive. Moreover, the max response in experiment [2] was 21.5% (inactive) and -9.62% (inactive) and 11.5% (inactive); in experiment [14] it was -14.1% (inactive). This compound also displayed a parasite growth, % of DMSO control in experiment [3] of 64.6%. Besides, the parasite growth remaining, % of DMSO control (lower = more inhibition) in [13] came to 60.2%. Also, the parasite growth, % of control (lower = inhibition) in experiment [4] stood at 40.2%. Also, in experiment [5], the growth, % of control came to 87.3%. The cell viability, % of control (lower = more cytotoxic) in [6] stood at 149%. Also, in experiment [7], the viability (% of control) was 93%. In addition, the Potency result in experiment [8], in experiment [9], in [10], in [11] and in experiment [12] was “inactive” each time.

Regarding `CN1CCN(CCCN2c3ccccc3Sc3ccc(C(F)(F)F)cc32)CC1`, the result in [1] was inactive. Also, the Potency in experiment [2] was 3.16 µM (active); in experiment [10], 10.5 µM (active); in experiment [11], 10.5 µM (active); in [12] it was 23.5 µM (active). For the same compound, in experiment [3], the parasite growth, % of DMSO control was 108%. Further, the parasite growth remaining, % of DMSO control (lower = more inhibition) in experiment [13] is 97.5%. For the same compound, the parasite growth, % of control (lower = inhibition) in experiment [4] came out at 101%. The same compound returned a growth, % of control in experiment [5] of 83%. Moreover, the cell viability, % of control (lower = more cytotoxic) in experiment [6] is 55.3%. Also, the viability (% of control) in experiment [7] stood at 77.3%. The Potency entry in experiment [8] and in experiment [9] was “inactive” in each case.

For the compound `Cc1[nH]c(=O)c(C#N)cc1-c1ccc2nccn2c1`, the outcome in [1] was inactive. Besides, the max response in experiment [2] was -5.81% (inactive) and 18.1% (inactive). Moreover, in [15], the remaining parasite growth % (stronger effect = lower value) is 105%. For the same compound, the activity, percent of control in experiment [16] came out at 98.1%. The compound further came in with a parasite growth, % of DMSO control in experiment [3] of 50.3%. Further, the parasite growth remaining, % of DMSO control (lower = more inhibition) in experiment [13] was 93.1%. The parasite growth, % of control (lower = inhibition) in experiment [4] was 113%. The growth, % of control in experiment [5] is 68.7%. The cell viability, % of control (lower = more cytotoxic) in experiment [6] came out at 220%. Also, the viability (% of control) in experiment [7] amounted to 95.5%. For the same compound, the Potency result in experiment [8] is “inactive and 7.43 µM (active)”; in experiment [9] it was “inactive and 4.69 µM (active)”. Also, the Potency entry in experiment [10], in [11] and in experiment [12] was “inactive” each time.

On to `CC(C[N+](C)(C)C)OC(N)=O` (configuration not stated), for which the result in experiment [1] was inactive. Further, in experiment [2], the max response is 11.1% (inactive). Besides, the parasite growth, % of DMSO control in [3] worked out at 102%. In experiment [13], the parasite growth remaining, % of DMSO control (lower = more inhibition) came to 101%. The parasite growth, % of control (lower = inhibition) in experiment [4] came to 96.7%. Moreover, in [6], the cell viability, % of control (lower = more cytotoxic) was found to be 120%. Moreover, the viability (% of control) in [7] amounted to 120%. In addition, the Potency entry in [8], in experiment [9], in experiment [10], in [11] and in [12] was “inactive” in each case.
